# Reference: PubChem BioAssay (NCI)
# Compounds without any hit were thinned out: in the full panel of roughly 83,000, 20% have a hit.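 Values shown are percent growth following 48 h exposure of cells in 96-well plates to a single concentration of compound; below 10 was considered active.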 Values without a mark were called inactive. Activity calls are given as the source filed them.
# Legend:
# Test in all cases: NCI-60 one-dose screen, 48 h (100 = growth as untreated, 0 = no growth, -100 = all killed)
# Conditions in all cases: 10 µM unless noted
# NCI-H23 lung = system: NCI-H23 lung
# NCI-H226 lung = system: NCI-H226 lung
# NCI-H322M lung = system: NCI-H322M lung
# HOP-62 NSCLC = system: HOP-62 NSCLC
# NCI-H460 lung = system: NCI-H460 lung
# HOP-92 NSCLC = system: HOP-92 NSCLC
# NCI-H522 lung = system: NCI-H522 lung
# A549/ATCC NSCLC = system: A549/ATCC NSCLC
# 786-0 renal = system: 786-0 renal
# DU-145 prostate = system: DU-145 prostate
# MDA-MB-231 breast = system: MDA-MB-231 breast
# RXF 393 renal = system: RXF 393 renal
# SF-268 CNS = system: SF-268 CNS
# SF-539 CNS = system: SF-539 CNS
# UACC-257 melanoma = system: UACC-257 melanoma
# M14 melanoma = system: M14 melanoma
# K-562 leukemia = system: K-562 leukemia
# MALME-3M melanoma = system: MALME-3M melanoma
# SF-295 CNS = system: SF-295 CNS
# COLO 205 colon = system: COLO 205 colon
Structure (SMILES),growth (NCI-H23 lung),growth (NCI-H226 lung),growth (NCI-H322M lung),growth (HOP-62 NSCLC),growth (NCI-H460 lung),growth (HOP-92 NSCLC),growth (NCI-H522 lung),growth (A549/ATCC NSCLC) [%],growth (786-0 renal),growth (DU-145 prostate),growth (MDA-MB-231 breast),growth (RXF 393 renal),growth (SF-268 CNS),growth (SF-539 CNS),growth (UACC-257 melanoma),growth (M14 melanoma),growth (K-562 leukemia),growth (MALME-3M melanoma),growth (SF-295 CNS),growth (COLO 205 colon)
Cc1nn(-c2ccccc2)c2c1C(c1ccc([N+](=O)[O-])cc1)C(C#N)=C(N)O2 (centres undefined),98.4%,99.3%,116%,94.3%,108%,91.7%,97.5%,102,102%,111%,87.4%,99.2%,108%,95.9%,88.1%,106%,–,–,–,–
O=C1c2ccccc2C2(c3ccc(O)cc3)c3ccccc3Oc3cccc1c32 (centres undefined),33.4%,85.9%,32.5%,31.5%,11.3%,29.9%,48.6%,29,40.6%,–,21.8%,11%,40.3%,-1.29% (active),48%,0.454% (active),19.8%,66.4%,21.3%,–
CN(CCC(=O)/C(=C\c1ccccc1)c1ccc(Cl)cc1)Cc1ccccc1,29.2%,65.6%,71.2%,47.6%,42.2%,82.9%,-45.9% (active),85.9,-64.5% (active),–,13%,-29.3% (active),5.31% (active),-8.26% (active),53.5%,37.9%,22.7%,18%,25.7%,–
CCN(CC)CCCNC(=O)c1ccc(N)cc1,101%,101%,94.7%,98.5%,103%,101%,101%,105,100%,–,104%,110%,102%,106%,92.9%,98.7%,35.8%,94.3%,99.3%,–
Cc1cc(=O)[nH]c(N/N=C/c2cc(Br)ccc2O)n1,33.7%,40.5%,-15% (active),48%,-1.75% (active),55%,19.5%,23.4,7.2% (active),41.7%,35.5%,70.2%,25.2%,16.3%,14.1%,10%,22.5%,–,5.67% (active),–
Cc1ccc(NSc2ccccc2[N+](=O)[O-])cc1,44.6%,65.5%,38.6%,24.8%,14.7%,37.7%,12.7%,20.5,40.2%,–,53.7%,-6.02% (active),48.7%,-12.3% (active),58.1%,7.95% (active),16.9%,44.9%,11.4%,–
COc1ccc(-c2nnc(SCC(=O)NC3=NN=C(c4ccccc4)CS3)o2)cc1,103%,93.8%,102%,86.2%,101%,98.5%,93.3%,74.7,101%,102%,91.5%,117%,94.2%,101%,67.1%,95.5%,–,105%,98%,–
CN(C)c1cnccn1,91.9%,85.4%,114%,90.3%,93.8%,94.4%,45.9%,91.3,98.3%,–,72.4%,94.5%,91.6%,86.5%,95.3%,97.5%,–,127%,122%,–
O=C(NCOC(O)C(Cl)(Cl)Cl)NCOC(O)C(Cl)(Cl)Cl (centres undefined),102%,95.7%,91.7%,91.6%,112%,119%,82.8%,97.5,99.2%,–,106%,125%,105%,90.4%,94.9%,100%,22.2%,99.5%,93.8%,–
Cc1nc(C)c(-c2nn3c(-c4cccc(F)c4)nnc3s2)s1,97.3%,102%,106%,98.7%,102%,86.2%,77.6%,87,–,102%,107%,96.3%,97.6%,104%,92.4%,–,70.4%,111%,100%,101%
O=C1CSC(c2ccccc2Cl)N1c1nnc(Cn2cnnc2)o1 (centres undefined),51.7%,78.8%,–,37.3%,34.2%,43%,101%,58,41.9%,104%,68.6%,–,94.7%,39.7%,–,20.4%,8.59% (active),28.9%,-32.6% (active),–
C/C(Cc1ccc(Cl)cc1)=C(/c1ccc(Cl)cc1)c1ccc(OCCN(C)C)cc1,73.2%,104%,–,99.2%,-46.9% (active),72%,80.6%,57.8,61.7%,62.3%,74.1%,–,85.6%,66.7%,71.3%,–,-4.72% (active),37.1%,97.2%,-59.2% (active)
COc1ccc(NC(=O)C(=O)c2c[nH]c3ccc(F)cc23)cc1,97.8%,101%,–,103%,90.7%,99.2%,85.1%,78.7,56.1%,88.9%,95.5%,103%,94.7%,108%,101%,–,90.6%,115%,102%,104%
C=C1C(=O)O[C@H]2[C@H]1CC/C(COC(=O)/C=C\C(=O)NCc1ccc(Cn3c(=O)sn(-c4ccc(OC)cc4)c3=O)cc1)=C\CC[C@@]1(C)O[C@@H]21,-69.9% (active),-65.9% (active),–,-20.4% (active),-65.5% (active),-65% (active),-45.2% (active),12.6,-57.9% (active),-84% (active),-89.6% (active),–,-78.3% (active),-99.3% (active),-62.2% (active),–,0.146% (active),-92% (active),55%,-45.9% (active)
COC(=O)/C(=C\c1ccc(OC)cc1)C(=O)N1c2ccccc2Sc2ccccc21,72.7%,75.1%,–,64%,96.7%,38.7%,2.63% (active),56.2,70.5%,78.5%,54.2%,47.7%,54.6%,42.1%,65.4%,23.3%,11.1%,32.9%,38.8%,–
N#Cc1cnn2c(-c3ccc(Cl)cc3)nc(NCCc3ccccc3)nc12,85.2%,105%,–,84.9%,99%,92.6%,74.4%,93.3,92.5%,99.5%,87.5%,116%,92.2%,98%,99.9%,95%,–,111%,99.2%,–
CC(=O)Nc1ccc2c(c1)Cc1c(F)cccc1-2,94.9%,89.4%,–,116%,92.2%,89%,89%,92,115%,102%,101%,99%,83.7%,99.4%,110%,119%,120%,130%,109%,–
N#Cc1cnn2c(-c3ccc(Cl)cc3)nc(NC3CC3)nc12,90.9%,97.4%,–,98.3%,100%,97.5%,90.6%,84.4,89.8%,88.8%,101%,93.7%,84.4%,89.2%,111%,108%,–,125%,89.8%,–
Nc1c(-c2nc3ccccc3c(=O)[nH]2)nnn1-c1ccc(Cl)cc1,78.9%,102%,–,57.2%,56.2%,101%,52.5%,40.6,82.2%,77.3%,85%,81.9%,66.8%,50.5%,84.8%,–,–,83.3%,73.6%,98.6%
COc1ccc(/C(C)=C(\c2ccc(Cl)cc2)c2ccc(OCCN3CCCCCC3)cc2)cc1F,54.1%,71%,–,36.3%,8.63% (active),73.3%,65.9%,55,4.15% (active),67.5%,55.1%,–,68.3%,24.5%,39%,–,1.96% (active),-3.61% (active),-7.79% (active),22.3%
